In PubChem BioAssay (NCATS):
Records with an inconclusive call do not appear. A number with no mark means an inactive call. Active and inactive are the calls of the source. The call rests on the fitted dose curve; in most records, active means well fitted inhibition curve with a large enough effect; inconclusive means small, poorly fitted or top-dose-only effect; inactive means no such curve, though single readings can be large or run the other way. Where a SMILES comes first, the peptide text is derived from it. [ ]: non-standard residue; d: D form.

experiment: qHTS to identify inhibitors of the type 1 interferon - major histocompatibility complex class I in skeletal muscle: primary screen against the NCATS Mechanism Interrogation Plate v5.0 (MIPE) Libary (AID 1347411); settings: iHSKM cells + IFN-b, HiBiT-tagged MHC-I luminescence, 24 h; series mostly up to 45.8 µM; activity change, negative = inhibition: at the top concentration; further: nearly all actives have a fitted effect of over 65% in size;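 on activity change, negative = inhibition: plate controls were vehicle for no effect and reference inhibitor for full effect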
In short: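 Immortalized human C25cl48 myoblasts with HiBit knocked into endogenous HLA-B*08:01 were stimulated with 4.0 ng/ml IFN-beta and exposed to compounds (11-point 1:3 titration, top 46 uM final) for 24 hrs at 37 C; HiBiT lytic luminescence measured.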
Potency means the concentration at half of the fitted maximal effect.

Row | Compound | activity change, negative = inhibition [%] | Potency
1 | O=C(O)c1ccc(O)c2ncccc12 | -2.58 | 
2 | CC(C)C[C@@H]1NC(=O)[C@@H](C(C)C)NC(=O)[C@@H]2CCCN2C(=O)[C@@H](CC(=O)O)NC(=O)[C@@H](Cc2c[nH]c3ccccc23)NC1=O (cyclo(L[dW][dD]P[dV])) | 9.6 | 
3 | Nc1nc(F)nc2c1ncn2C1OC(COP(=O)(O)O)C(O)C1O (stereo not given) | -0.183 | 
4 | O=C(/C=C/c1cccnc1)NCCCCC1CCN(C(=O)c2ccccc2)CC1 | -9.58 | 
5 | CC(/C=C1\SC(=S)N(CC(=O)O)C1=O)=C\c1ccccc1 | -12.3 | 
6 | Cn1cc(/C=C/C(=O)c2cccc(F)c2)cc1/C=C/C(=O)NO | -21.1 | 
7 | COc1ccnc2[nH]cc(C(=O)C(=O)N3CCN(C(=O)c4ccccc4)C[C@H]3C)c12 | -4.5 | 
8 | COc1ccc(-n2cnc3cc(C(=O)N4CCCCC4)ccc32)cc1 | 22.2 | 
9 | CCC1CCCCN1C(=O)n1ncc(C(O)(c2ccccc2)c2ccccc2)n1 (stereo not given) | -4.99 | 
10 | CCN1C(=O)CNc2ncc(-c3ccc(-c4ncn[nH]4)nc3C)nc21 |  | 2.94 µM (active)
11 | O=C1OC(COc2ccccc2[N+](=O)[O-])CC1Cc1ccccc1 (stereo not given) | -6.24 | 
12 | O=C(/C=C/c1ccc2ccc(C(F)(F)F)cc2n1)c1ccncc1 |  | 5.23 µM (active)
13 | C[C@H]1CC2[C@@H]3CCC4=CC(=O)C=C[C@]4(C)[C@@]3(F)[C@@H](O)C[C@]2(C)[C@@]1(O)C(=O)CO (stereo not given in full) | -18.6 | 
14 | CN(Cc1ccccc1)C(=O)c1ccc(S(=O)(=O)Nc2ccccc2)cc1 | -13 | 
15 | Cc1c(CN2CCN(C(=O)[C@H](C)O)CC2)sc2c(N3CCOCC3)nc(-c3cnc(N)nc3)nc12 |  | 0.262 µM (active)
